# Reference: article PMC7862700, “An all-to-all approach to the identification of sequence-specific readers for epigenetic DNA modifications on cytosine”
# Tests used:
# Assay in all cases: DAPPL (digital affinity profiling via proximity ligation, sequencing); 10 mM Tris-HCl pH 7.5, 50 mM NaCl, 1 mM DTT, 4% glycerol, room temperature, 30 min; GST-TFs on glutathione beads, 16-mer random dsDNA library, 0.1% formaldehyde crosslink after washing; high values mean tight binding
# FLI1 = molecular target: T1, FLI1 (Homo sapiens, UniProt Q01543 1-452); conditions: protein: recombinant; tags: N-terminal GST; dsDNA, one strand shown
# T1 sequence: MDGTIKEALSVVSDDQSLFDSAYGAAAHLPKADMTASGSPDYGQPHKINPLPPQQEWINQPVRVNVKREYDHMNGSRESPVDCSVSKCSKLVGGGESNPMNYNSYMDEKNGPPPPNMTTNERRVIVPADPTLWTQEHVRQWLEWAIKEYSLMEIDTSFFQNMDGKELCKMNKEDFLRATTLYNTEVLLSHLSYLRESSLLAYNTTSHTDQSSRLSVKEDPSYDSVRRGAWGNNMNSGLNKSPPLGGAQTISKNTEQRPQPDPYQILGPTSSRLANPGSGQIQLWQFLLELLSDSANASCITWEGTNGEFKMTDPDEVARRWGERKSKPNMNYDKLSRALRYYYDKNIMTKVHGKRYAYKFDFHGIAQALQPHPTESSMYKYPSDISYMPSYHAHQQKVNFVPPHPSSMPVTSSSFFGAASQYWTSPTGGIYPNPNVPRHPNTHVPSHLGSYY
# Method in brief: (§1)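 Human transcription factors carrying a GST fusion were produced in yeast, bound to glutathione beads, tagged with DNA barcodes and pooled together with a tag-only sample. Each pool was held with 200 nmole of a random double-stranded 16-mer DNA library in Tris/NaCl/DTT/glycerol buffer for 30 min at room temperature, then washed, crosslinked in 0.1% formaldehyde, proximity-ligated with BsaI/T4 ligase (1 h, 37 °C), PCR-amplified and sequenced on an Illumina NextSeq500. Binding signal is the read frequency of each hexamer for a given factor divided by its frequency in the tag-only sample.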
# ELK1 = molecular target: T2, ELK1 (Homo sapiens, UniProt P19419 1-428); conditions: protein: recombinant; tags: N-terminal GST; dsDNA, one strand shown
# T2 sequence: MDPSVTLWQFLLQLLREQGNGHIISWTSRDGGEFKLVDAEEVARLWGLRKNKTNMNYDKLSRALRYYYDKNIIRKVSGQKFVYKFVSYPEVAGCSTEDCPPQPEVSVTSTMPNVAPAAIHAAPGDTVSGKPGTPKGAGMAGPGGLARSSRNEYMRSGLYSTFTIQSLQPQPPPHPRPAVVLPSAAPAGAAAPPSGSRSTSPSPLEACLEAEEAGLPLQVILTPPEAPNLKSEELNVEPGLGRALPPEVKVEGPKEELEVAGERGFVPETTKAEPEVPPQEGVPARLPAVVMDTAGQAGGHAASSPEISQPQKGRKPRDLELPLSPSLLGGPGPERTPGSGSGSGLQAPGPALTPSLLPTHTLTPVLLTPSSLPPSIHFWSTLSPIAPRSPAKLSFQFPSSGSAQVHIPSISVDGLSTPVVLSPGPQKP
# Method in brief: as §1
# GABPA = molecular target: T3, GABPA (Homo sapiens, UniProt Q06546 1-454); conditions: protein: recombinant; tags: N-terminal GST; dsDNA, one strand shown
# T3 sequence: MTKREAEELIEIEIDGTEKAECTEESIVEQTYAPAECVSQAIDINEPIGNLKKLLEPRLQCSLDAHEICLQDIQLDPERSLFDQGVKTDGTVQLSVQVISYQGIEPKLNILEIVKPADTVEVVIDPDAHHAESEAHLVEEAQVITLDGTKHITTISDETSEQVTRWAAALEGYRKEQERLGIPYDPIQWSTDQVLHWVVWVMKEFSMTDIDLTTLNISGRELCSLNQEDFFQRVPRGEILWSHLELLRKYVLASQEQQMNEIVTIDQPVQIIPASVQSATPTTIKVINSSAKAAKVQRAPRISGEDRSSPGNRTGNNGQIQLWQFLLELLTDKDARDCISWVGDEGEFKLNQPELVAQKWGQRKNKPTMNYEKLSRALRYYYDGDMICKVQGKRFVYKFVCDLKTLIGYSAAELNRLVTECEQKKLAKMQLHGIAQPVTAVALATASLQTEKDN
# Method in brief: as §1
# ERG = molecular target: T4, ERG (Homo sapiens, UniProt P11308 1-479); conditions: protein: recombinant; tags: N-terminal GST; dsDNA, one strand shown
# T4 sequence: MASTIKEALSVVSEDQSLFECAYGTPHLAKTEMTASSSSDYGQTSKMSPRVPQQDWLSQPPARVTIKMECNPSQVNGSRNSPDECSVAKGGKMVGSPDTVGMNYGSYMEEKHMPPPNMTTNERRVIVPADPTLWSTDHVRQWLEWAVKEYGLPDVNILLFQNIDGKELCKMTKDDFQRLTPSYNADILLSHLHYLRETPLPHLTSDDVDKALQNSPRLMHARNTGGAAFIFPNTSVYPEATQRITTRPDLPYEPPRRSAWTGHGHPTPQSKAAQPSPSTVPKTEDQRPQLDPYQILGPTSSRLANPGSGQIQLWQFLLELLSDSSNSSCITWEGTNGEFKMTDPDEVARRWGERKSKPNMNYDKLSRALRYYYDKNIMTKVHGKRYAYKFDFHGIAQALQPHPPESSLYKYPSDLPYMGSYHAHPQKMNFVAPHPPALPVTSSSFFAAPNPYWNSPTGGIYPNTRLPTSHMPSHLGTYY
# Method in brief: as §1
# ELF1 = ELF1 (Homo sapiens, UniProt P32519 1-619); conditions: protein: recombinant; tags: N-terminal GST; dsDNA, one strand shown
# Method in brief: as §1
# EHF = molecular target: T5, EHF (Homo sapiens, UniProt Q9NZC4 1-300); conditions: protein: recombinant; tags: N-terminal GST; dsDNA, one strand shown
# T5 sequence: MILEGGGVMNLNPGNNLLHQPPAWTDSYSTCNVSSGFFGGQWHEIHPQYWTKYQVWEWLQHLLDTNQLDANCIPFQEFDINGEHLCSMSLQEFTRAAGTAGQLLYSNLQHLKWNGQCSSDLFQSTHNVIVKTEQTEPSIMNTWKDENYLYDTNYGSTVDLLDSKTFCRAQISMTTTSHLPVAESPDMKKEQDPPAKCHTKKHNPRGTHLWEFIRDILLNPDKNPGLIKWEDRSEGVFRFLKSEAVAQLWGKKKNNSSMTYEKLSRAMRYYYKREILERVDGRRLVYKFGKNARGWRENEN
# Method in brief: as §1
# SPI1 = SPI1 (Homo sapiens, UniProt P17947 1-270); conditions: protein: recombinant; tags: N-terminal GST; dsDNA, one strand shown
# Method in brief: as §1
# SPIB = SPIB (Homo sapiens, UniProt Q01892 1-262); conditions: protein: recombinant; tags: N-terminal GST; dsDNA, one strand shown
# Method in brief: as §1
# ELK3 = molecular target: T6, ELK3 (Homo sapiens, UniProt P41970 1-407); conditions: protein: recombinant; tags: N-terminal GST; dsDNA, one strand shown
# T6 sequence: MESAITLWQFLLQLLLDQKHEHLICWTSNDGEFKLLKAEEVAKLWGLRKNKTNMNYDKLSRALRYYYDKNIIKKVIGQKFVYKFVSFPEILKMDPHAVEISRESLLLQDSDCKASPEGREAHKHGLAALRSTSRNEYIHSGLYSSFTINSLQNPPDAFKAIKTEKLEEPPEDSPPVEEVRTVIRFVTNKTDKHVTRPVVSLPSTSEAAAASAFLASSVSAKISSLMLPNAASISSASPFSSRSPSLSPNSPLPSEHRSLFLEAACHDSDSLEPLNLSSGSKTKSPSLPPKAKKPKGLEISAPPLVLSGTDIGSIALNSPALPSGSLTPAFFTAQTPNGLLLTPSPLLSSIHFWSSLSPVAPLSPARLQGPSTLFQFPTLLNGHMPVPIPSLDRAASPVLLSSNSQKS
# Method in brief: as §1
# FEV = molecular target: T7, FEV (Homo sapiens, UniProt Q99581 1-238); conditions: protein: recombinant; tags: N-terminal GST; dsDNA, one strand shown
# T7 sequence: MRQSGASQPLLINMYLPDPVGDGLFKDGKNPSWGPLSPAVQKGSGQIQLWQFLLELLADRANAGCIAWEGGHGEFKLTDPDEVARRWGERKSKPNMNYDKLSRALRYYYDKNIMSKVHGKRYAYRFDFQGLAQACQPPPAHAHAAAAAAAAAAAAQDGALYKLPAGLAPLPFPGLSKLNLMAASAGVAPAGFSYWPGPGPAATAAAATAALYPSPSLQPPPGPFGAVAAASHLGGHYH
# Method in brief: as §1
# ETV5 = ETV5 (Homo sapiens, UniProt P41161 1-510); conditions: protein: recombinant; tags: N-terminal GST; dsDNA, one strand shown
# Method in brief: as §1
# HSF1 = HSF1 (Homo sapiens, UniProt Q00613 1-529); conditions: protein: recombinant; tags: N-terminal GST; chain copies: 3; dsDNA, one strand shown
# Method in brief: as §1
# SPIC = molecular target: T8, SPIC (Homo sapiens, UniProt Q8N5J4 1-248); conditions: protein: recombinant; tags: N-terminal GST; dsDNA, one strand shown
# T8 sequence: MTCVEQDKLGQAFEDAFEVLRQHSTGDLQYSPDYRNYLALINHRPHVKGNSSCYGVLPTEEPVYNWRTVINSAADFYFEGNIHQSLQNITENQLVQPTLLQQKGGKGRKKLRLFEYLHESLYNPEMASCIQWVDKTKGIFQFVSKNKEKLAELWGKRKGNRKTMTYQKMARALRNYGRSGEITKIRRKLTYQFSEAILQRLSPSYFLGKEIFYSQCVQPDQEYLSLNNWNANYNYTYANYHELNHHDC
# Method in brief: as §1
# ELF4 = ELF4 (Homo sapiens, UniProt Q99607 1-663); conditions: protein: recombinant; tags: N-terminal GST; dsDNA, one strand shown
# Method in brief: as §1
# ELK4 = molecular target: T9, ELK4 (Homo sapiens, UniProt P28324-2 1-405); conditions: protein: recombinant; tags: N-terminal GST; dsDNA, one strand shown
# T9 sequence: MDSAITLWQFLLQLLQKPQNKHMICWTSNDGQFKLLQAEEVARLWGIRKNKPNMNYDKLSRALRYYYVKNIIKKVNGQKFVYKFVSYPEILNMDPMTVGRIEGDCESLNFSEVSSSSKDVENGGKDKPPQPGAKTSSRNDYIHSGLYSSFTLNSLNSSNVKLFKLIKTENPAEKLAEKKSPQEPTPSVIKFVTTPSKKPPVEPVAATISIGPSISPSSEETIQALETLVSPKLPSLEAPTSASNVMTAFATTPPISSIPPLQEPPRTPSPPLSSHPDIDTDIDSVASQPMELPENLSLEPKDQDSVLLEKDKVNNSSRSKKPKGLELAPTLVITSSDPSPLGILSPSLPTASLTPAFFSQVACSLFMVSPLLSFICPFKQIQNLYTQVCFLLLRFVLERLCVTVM
# Method in brief: as §1
# ETV2 = molecular target: T10, ETV2 (Homo sapiens, UniProt O00321 1-342); conditions: protein: recombinant; tags: N-terminal GST; dsDNA, one strand shown
# T10 sequence: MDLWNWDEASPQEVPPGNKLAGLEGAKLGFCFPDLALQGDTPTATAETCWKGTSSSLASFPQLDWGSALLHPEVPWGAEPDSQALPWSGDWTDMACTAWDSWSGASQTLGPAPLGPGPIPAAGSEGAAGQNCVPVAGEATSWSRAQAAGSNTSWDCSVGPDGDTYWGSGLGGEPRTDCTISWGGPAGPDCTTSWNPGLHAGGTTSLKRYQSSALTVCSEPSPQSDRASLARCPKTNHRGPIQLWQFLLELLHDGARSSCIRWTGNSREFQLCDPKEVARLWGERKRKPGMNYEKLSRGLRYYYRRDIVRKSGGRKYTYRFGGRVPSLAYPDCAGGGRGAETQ
# Method in brief: as §1
# ELF3 = molecular target: T11, ELF3 (Homo sapiens, UniProt P78545 1-371); conditions: protein: recombinant; tags: N-terminal GST; dsDNA, one strand shown
# T11 sequence: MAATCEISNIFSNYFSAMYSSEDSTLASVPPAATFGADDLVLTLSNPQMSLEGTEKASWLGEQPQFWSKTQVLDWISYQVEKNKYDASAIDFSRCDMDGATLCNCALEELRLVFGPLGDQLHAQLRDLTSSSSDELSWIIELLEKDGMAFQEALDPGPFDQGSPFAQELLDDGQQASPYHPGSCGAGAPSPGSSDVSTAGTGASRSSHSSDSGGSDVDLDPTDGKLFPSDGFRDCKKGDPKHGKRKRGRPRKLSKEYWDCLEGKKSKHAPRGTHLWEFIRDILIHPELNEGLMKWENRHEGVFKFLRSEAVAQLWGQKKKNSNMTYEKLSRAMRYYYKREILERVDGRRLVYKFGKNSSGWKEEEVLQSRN
# Method in brief: as §1
# CRX = CRX (Homo sapiens, UniProt O43186 1-299); conditions: protein: recombinant; tags: N-terminal GST; dsDNA, one strand shown
# Method in brief: as §1
# ETV1 = ETV1 (Homo sapiens, UniProt P50549 1-477); conditions: protein: recombinant; tags: N-terminal GST; dsDNA, one strand shown
# Method in brief: as §1
# Chain of ELF4 (Q99607 whole entry): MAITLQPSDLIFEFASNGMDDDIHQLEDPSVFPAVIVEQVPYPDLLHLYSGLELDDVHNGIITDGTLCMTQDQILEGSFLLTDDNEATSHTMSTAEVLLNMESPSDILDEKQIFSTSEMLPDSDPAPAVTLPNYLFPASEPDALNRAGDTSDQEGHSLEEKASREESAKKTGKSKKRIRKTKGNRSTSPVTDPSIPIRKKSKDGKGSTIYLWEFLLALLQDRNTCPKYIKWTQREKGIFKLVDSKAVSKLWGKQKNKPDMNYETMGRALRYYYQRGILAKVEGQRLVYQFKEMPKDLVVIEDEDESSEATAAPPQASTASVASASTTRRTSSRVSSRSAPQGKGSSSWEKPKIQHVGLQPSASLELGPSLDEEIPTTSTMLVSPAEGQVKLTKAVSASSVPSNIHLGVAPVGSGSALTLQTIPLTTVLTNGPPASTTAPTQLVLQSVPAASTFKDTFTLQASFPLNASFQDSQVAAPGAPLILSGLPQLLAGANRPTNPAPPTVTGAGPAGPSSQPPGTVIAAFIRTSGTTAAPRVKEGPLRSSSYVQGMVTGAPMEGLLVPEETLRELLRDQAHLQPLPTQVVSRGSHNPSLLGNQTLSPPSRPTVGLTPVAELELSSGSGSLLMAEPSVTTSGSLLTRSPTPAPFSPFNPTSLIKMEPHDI
# Chain of ETV1 (P50549 whole entry): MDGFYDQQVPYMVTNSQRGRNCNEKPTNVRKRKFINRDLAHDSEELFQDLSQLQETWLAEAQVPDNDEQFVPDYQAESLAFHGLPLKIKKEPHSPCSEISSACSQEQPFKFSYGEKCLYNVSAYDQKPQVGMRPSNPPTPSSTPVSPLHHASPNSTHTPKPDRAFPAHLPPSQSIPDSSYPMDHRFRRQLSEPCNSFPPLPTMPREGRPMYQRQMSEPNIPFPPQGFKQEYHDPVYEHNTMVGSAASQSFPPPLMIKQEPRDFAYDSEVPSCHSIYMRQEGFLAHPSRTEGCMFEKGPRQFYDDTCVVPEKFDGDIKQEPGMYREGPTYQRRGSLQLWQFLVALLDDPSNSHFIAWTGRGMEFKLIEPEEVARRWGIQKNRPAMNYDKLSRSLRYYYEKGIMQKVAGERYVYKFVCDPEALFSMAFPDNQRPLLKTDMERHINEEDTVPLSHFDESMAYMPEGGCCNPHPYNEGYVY
# Chain of CRX (O43186 whole entry): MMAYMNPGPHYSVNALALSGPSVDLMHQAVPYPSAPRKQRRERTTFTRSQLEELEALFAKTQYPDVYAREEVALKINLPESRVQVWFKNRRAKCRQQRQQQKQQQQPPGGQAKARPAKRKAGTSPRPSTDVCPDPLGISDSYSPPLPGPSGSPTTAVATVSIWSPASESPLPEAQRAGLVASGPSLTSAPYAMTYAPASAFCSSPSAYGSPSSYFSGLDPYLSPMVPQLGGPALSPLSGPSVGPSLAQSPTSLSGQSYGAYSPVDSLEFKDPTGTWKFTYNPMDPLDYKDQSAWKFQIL
# Chain of ELF1 (P32519 whole entry): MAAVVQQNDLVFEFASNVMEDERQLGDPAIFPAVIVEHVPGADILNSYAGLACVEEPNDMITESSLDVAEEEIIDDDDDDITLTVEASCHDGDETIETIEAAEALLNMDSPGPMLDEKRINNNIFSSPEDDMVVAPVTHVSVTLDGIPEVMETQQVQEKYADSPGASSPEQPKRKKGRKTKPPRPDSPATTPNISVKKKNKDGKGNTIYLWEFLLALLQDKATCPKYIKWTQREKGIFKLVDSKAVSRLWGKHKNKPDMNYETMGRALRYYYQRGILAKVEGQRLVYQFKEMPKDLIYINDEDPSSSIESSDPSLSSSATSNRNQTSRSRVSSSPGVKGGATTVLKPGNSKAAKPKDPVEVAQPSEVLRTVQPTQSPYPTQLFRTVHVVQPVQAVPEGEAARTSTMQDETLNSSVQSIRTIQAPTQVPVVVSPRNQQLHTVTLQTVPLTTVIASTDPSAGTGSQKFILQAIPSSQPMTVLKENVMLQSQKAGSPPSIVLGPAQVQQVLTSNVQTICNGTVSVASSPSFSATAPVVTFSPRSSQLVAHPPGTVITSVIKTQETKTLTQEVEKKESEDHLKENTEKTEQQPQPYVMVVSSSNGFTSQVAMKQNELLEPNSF
# Chain of SPIB (Q01892 whole entry): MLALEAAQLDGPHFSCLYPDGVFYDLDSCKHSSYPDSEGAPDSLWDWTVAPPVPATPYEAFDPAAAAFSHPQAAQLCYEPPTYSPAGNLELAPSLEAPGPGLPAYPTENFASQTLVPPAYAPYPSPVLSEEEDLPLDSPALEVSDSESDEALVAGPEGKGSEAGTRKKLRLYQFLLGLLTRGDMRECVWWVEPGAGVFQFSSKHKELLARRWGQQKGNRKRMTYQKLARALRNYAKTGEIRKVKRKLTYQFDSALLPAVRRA
# Chain of HSF1 (Q00613 whole entry): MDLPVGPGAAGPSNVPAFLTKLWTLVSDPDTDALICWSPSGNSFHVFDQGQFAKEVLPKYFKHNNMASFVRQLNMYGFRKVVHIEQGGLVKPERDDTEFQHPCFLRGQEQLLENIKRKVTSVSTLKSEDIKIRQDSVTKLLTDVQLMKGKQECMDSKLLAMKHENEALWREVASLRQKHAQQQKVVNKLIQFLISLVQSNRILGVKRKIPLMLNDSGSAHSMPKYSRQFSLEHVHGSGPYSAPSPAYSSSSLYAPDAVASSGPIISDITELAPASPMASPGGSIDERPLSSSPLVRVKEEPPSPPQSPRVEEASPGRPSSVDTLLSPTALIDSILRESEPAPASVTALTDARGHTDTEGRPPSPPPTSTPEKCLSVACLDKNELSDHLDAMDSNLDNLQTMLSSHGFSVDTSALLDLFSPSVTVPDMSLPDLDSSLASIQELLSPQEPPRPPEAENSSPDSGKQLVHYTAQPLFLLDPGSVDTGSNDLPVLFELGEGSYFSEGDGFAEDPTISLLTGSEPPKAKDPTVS
# Chain of ETV5 (P41161 whole entry): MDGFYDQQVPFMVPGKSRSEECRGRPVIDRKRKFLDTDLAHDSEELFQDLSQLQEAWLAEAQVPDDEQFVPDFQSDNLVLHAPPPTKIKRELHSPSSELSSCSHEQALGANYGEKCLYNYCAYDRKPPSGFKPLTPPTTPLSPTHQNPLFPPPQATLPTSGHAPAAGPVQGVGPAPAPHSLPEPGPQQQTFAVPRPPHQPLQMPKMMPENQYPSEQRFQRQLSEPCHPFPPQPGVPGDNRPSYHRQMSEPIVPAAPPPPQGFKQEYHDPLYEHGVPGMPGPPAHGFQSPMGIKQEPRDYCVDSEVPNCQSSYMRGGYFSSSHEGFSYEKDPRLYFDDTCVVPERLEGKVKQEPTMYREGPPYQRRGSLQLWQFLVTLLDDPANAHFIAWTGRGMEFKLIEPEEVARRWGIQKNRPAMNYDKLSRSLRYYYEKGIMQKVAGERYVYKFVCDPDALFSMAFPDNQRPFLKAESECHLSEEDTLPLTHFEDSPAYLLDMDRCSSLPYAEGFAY
sequence,measurement,setting,value
CTGAGC,binding signal,FLI1,"1.08 fold enrichment (6-mer frequency, TF over GST control)"
same,binding signal,ELK1,"1.15 fold enrichment (6-mer frequency, TF over GST control)"
same,binding signal,GABPA,"1.18 fold enrichment (6-mer frequency, TF over GST control)"
same,binding signal,ERG,"1.09 fold enrichment (6-mer frequency, TF over GST control)"
same,binding signal,ELF1,"1.19 fold enrichment (6-mer frequency, TF over GST control)"
same,binding signal,EHF,"1.18 fold enrichment (6-mer frequency, TF over GST control)"
same,binding signal,SPI1,"1.11 fold enrichment (6-mer frequency, TF over GST control)"
same,binding signal,SPIB,"1.06 fold enrichment (6-mer frequency, TF over GST control)"
same,binding signal,ELK3,"1.18 fold enrichment (6-mer frequency, TF over GST control)"
same,binding signal,FEV,"1.21 fold enrichment (6-mer frequency, TF over GST control)"
same,binding signal,ETV5,"1.12 fold enrichment (6-mer frequency, TF over GST control)"
same,binding signal,HSF1,"1.09 fold enrichment (6-mer frequency, TF over GST control)"
same,binding signal,SPIC,"1.08 fold enrichment (6-mer frequency, TF over GST control)"
same,binding signal,ELF4,"1.19 fold enrichment (6-mer frequency, TF over GST control)"
same,binding signal,ELK4,"1.14 fold enrichment (6-mer frequency, TF over GST control)"
same,binding signal,ETV2,"1.37 fold enrichment (6-mer frequency, TF over GST control)"
same,binding signal,ELF3,"1.16 fold enrichment (6-mer frequency, TF over GST control)"
same,binding signal,CRX,"1.3 fold enrichment (6-mer frequency, TF over GST control)"
same,binding signal,ETV1,"1.15 fold enrichment (6-mer frequency, TF over GST control)"
